Compound activity from PubChem.
p47phox inh – p47phox/p22phox peptide binding inhibitors, primary screen, biochemical, uHTS, NADPH oxidase regulatory subunit; Neutrophil cytosol factor 1 (Homo sapiens), P14598; fluorescence polarization, 2 h; inhibition, % at 24.7 µM; actives 0.53% (n = 220,000);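 active = inhibition above about 30%, limit read from the data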;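 note: 0% = p47phox with labelled peptide and 100% = labelled peptide alone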
Target sequence (P14598 whole entry, looked up): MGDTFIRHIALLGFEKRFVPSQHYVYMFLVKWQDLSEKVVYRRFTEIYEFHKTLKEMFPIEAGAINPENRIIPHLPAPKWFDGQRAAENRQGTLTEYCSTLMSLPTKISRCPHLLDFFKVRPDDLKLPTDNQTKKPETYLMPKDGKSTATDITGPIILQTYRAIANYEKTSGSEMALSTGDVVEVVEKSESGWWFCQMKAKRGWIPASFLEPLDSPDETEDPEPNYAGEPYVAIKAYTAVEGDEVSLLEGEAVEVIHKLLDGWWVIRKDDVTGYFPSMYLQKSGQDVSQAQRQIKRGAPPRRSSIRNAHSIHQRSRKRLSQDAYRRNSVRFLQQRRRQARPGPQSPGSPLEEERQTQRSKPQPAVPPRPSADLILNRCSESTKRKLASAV
14-3-3 Bad PPI – inhibitors of 14-3-3 zeta/Bad binding, primary screen, biochemical, TR-FRET, bovine 14-3-3 zeta. 14-3-3 protein zeta/delta (Bos taurus), P63103. TR-FRET 14-3-3zeta/Dy647-pBad peptide displacement, 1 h. inhibition, % at 21.7 µM. actives 0.71% (n = 220,000);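 active = inhibition above about 70%, limit read from the data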;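 note: 0% = full 14-3-3 plus peptide FRET controls and 100% = background without 14-3-3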
Target sequence (P63103 whole entry, looked up): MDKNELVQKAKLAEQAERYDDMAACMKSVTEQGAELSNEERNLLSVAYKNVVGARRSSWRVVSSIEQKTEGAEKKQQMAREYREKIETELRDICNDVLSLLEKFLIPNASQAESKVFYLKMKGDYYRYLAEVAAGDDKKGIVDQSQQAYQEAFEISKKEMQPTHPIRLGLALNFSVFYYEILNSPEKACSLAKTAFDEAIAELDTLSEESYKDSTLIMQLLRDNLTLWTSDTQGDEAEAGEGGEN
Mcl-1 Bim block – inhibitors of Bim peptide binding to Mcl-1, primary screen, biochemical, bead-based flow cytometry, multiplex. Induced myeloid leukemia cell differentiation protein Mcl-1 (Homo sapiens), Q07820. AID 1009, 2008. actives 0.1% (n = 190,000). inhibition, % at 10 µM. Bim peptide-Mcl-1 binding; in the data active = inhibition above about 40%;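 note: 0% = no compound tracer wells and 100% = peptide blocker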
Mcl1 Noxa PPI – Mcl-1/Noxa binding inhibitors, primary screen, biochemical, TR-FRET, 1536-well; Induced myeloid leukemia cell differentiation protein Mcl-1 (Homo sapiens), Q07820; TR-FRET Mcl-1/Noxa peptide binding, 2 h; inhibition, % at 21.7 µM; actives 1.5% (n = 220,000); AID 1022, 2008;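 active = compounds that cut the protein-peptide binding signal by more than 50% relative to plate controls in a single-dose test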;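 note: His-tagged Mcl-1 with rhodamine Noxa BH3 peptide and terbium anti-His antibody; 0% = Mcl-1 plus Noxa peptide wells and 100% = peptide-only wells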
Mcl1-Bid inh – Mcl-1/Bid binding inhibitors, primary screen, biochemical, TR-FRET, 1536-well | Induced myeloid leukemia cell differentiation protein Mcl-1 (Homo sapiens), Q07820 | inhibition, % at 21.7 µM | AID 1021, 2008 | actives 0.97% (n = 220,000) | TR-FRET Mcl-1/Bid-Dy647 peptide binding;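 active = compounds that cut the binding signal by more than half at the single screening dose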;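 note: His-tagged Mcl-1 with europium anti-His antibody binding Bid BH3 peptide; 0% = Mcl-1 plus peptide wells and 100% = peptide-only wells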
* hit, by the source's call; . = no result shown; [ ] = remark or other dose. In the library only some 3.1% were active in any assay of this set; here they are far more common.

SMILES | p47phox inh | 14-3-3 Bad PPI | Mcl-1 Bim block | Mcl1 Noxa PPI | Mcl1-Bid inh
CN1CCN(C(c2ccccn2)c2cc(Cl)c3cccnc3c2O)CC1 (stereo not drawn) | 16 | -5 | 0 | 46 | 37
Cc1oc(CC(C)C)c(CN)c1C(=O)O | -3 | 43 | 0 | 3 | -19
Cc1[nH]c2ccccc2c1CN1CCc2ccccc2C1 | -24 | 55 | 0 | . | 51*
COc1ccc(NC(=S)N(CCCN2CCCC2)Cc2cccn2Cc2ccc(Cl)cc2)cc1Cl | 43* | 0 | 0 | 28 | -30
COC(=O)c1[nH]c2ccc(Br)cc2c1NC(=O)CN1CCCCC1CCO (stereo not drawn) | -12 | 91* | -3 | -2 | -49
O=C1c2ccccc2C(=O)C1Cc1cccc2ccccc12 | 3 | 14 | 0 | 42 | 89*
Cc1ccc(S(=O)(=O)/N=C2/C=C(Sc3ncn[nH]3)C(=O)c3ccccc32)c(C)c1 | 37* | 66 | 11 | 94* | 26
COc1cc(C(C#N)N2CCC(c3ccccc3)=N2)ccc1O (stereo not drawn) | -5 | -7 | . | -3 | -11
O=C(O)c1cccn2c(=O)c3ccccc3nc12 | -3 | 5 | -1 | -2 | -7
O=C1OC(c2ccccc2)/C(=C(/O)c2ccc(Cl)cc2)C1=O (stereo not drawn) | 3 | 71* | -1 | 26 | -8
CC(C)N(C(=O)COC(=O)c1cncc(Br)c1)C(C)C | 2 | 4 | -1 | 14 | -7
CCOc1cc(/C=C2\C(=O)N(CCc3ccc(OC)c(OC)c3)C(C)=C2C(=O)OC)ccc1O | 53* | -16 | -2 | 39 | -15
O=C(CSc1ccccc1F)NC(=O)NCc1ccco1 | -8 | -21 | 0 | 52* | -27
CN1/C(=C/C=C(C#N)C#N)C=Cc2ccccc21 | -263 | -21 | . | 15 | -59
Cc1ccc(NCc2nc3ccccc3n2CCOc2ccccc2)cc1 | -17 | -5 | -8 | -3 | -40
O=C(Nc1cc(S(=O)(=O)N2CCCCC2)ccc1N1CCCCC1)C1CC1 | -4 | 8 | . | -16 | -43
CCc1ccc(CNC(=O)CCc2nnc(Cc3cccc(C(F)(F)F)c3)o2)nc1 | -6 | -14 | -6 | 6 | 1
CC(NC(=O)C1CCCN(C(=O)N(C)C)C1)c1ccccc1 (stereo not drawn) | -5 | 5 | -6 | -1 | -3
Cc1ccc(S(=O)(=O)NCCCN2CCOCC2)cc1C | -5 | 18 | 1 | 13 | -18
CS(=O)(=O)c1ccc2nc(NC(=O)c3ccc(NS(=O)(=O)c4ccc(F)c(F)c4)cc3)sc2c1 | -20 | 72* | . | 6 | 64*
O=C(CN1CCN(c2ccc(O)cc2)CC1)NC(=O)NCc1ccco1 | 3 | -9 | -2 | 52* | -50
O=C1ON=C(c2cccc([N+](=O)[O-])c2)/C1=C/c1ccc(O)cc1 | 14 | 6 | 0 | 66* | -50
Cc1ccc(S(=O)(=O)c2c(N)n(CCCN(C)C)c3nc4ccccc4nc23)cc1 | -26 | 0 | . | 7 | -3
Cc1cccc(C)c1-n1c(C)nn(CC#N)c1=O | -5 | -2 | 0 | 17 | -18
COc1ccc(C(c2nnnn2C(C)(C)C)N2CCN(c3nc4ccccc4s3)CC2)cc1OC (stereo not drawn) | -14 | 7 | -6 | 7 | 0
SMILES | p47phox inh | 14-3-3 Bad PPI | Mcl-1 Bim block | Mcl1 Noxa PPI | Mcl1-Bid inh
CCOC(=O)Cc1csc(NC(=O)Cc2ccc(Cl)cc2)n1 | 10 | -8 | . | 2 | 55*
Fc1ccc(CSc2nc3ncc(Br)cc3[nH]2)cc1 | -48 | -6 | 0 | -12 | -8
CSc1ccccc1C(=O)N1CCN(c2ncccn2)CC1 | 6 | 7 | -2 | -12 | 2
CN(C)c1ccc(/C=C/C(=O)c2cc(Cl)ccc2O)cc1 | 79* | -14 | . | 20 | -42
CSc1nc(N(C)C)c2ccccc2n1 | -4 | -4 | 1 | 1 | -21
COc1ccc(-c2nc(-c3ccc(NC(=O)c4ccc(Br)o4)cc3)no2)cc1OC | -13 | 3 | -7 | 3 | -14
O=c1c2ccccc2c2c(O)nc(-c3ccccc3)n2n1Cc1ccccc1 | -8 | 17 | -1 | -1 | -14
CCc1nnc(NC(=O)CSc2nc(C)cc(C)c2C#N)s1 | -2 | -2 | -4 | 3 | -12
Cc1cccc(-c2oc(C)c(C)[n+]2[O-])c1 | -2 | 72* | -2 | 16 | 26
CNC(=O)CC1C(=O)N(c2ccc(OC)cc2)C(=S)N1NC(=O)c1cccc(F)c1 (stereo not drawn) | -3 | -3 | . | -3 | 99*
Cc1ccnc(NS(=O)(=O)c2ccc3c(c2)CCO3)c1 | -10 | 5 | . | 14 | -31
COc1ccc(NC(=O)c2cc(C3CC3)on2)c(OC)c1 | -9 | 5 | -3 | -5 | 85*
O=C(Nc1cccc([N+](=O)[O-])c1)Nc1cccs1 | -7 | -22 | 0 | 26 | -13
O=C(COc1ccc([N+](=O)[O-])cc1)Nc1ccc(CN2CCOCC2)cc1 | -6 | -2 | -2 | 8 | 37
COc1ccc(C(=O)/C=C/C(=O)N(Cc2ccccc2OC)C(C(=O)NC2CCCCC2)c2ccncc2)c(O)c1 (stereo not drawn) | -8 | 9 | -3 | 1 | -33
C/C(=N\NC(=O)c1ccc([N+](=O)[O-])cc1Cl)c1ccccc1 | -4 | -3 | -2 | -6 | -16
Cc1ccc(-c2cn(-c3ccccc3)c(SCC(N)=O)n2)cc1C | -15 | -1 | -7 | 17 | 87*
COc1cnn(-c2ccccc2)c(=O)c1OC | -9 | 1 | . | -32 | -17
CCC(=O)NC(=S)Nc1ccc(NC(=O)c2cc3ccccc3o2)c(OC)c1 | 2 | 52 | -2 | 31 | 63*
N/C(CS(=O)(=O)c1ccc(F)cc1)=N\O | -1 | 1 | . | -6 | 78*
Cc1cc(C)cc(C(=O)Nc2ccc(N3CCCC3)cc2)c1 | -24 | 5 | 1 | 67* | -14
CCOC(=O)C1CCCN(CC(=O)c2c[nH]c3ccc(C)cc23)C1 (stereo not drawn) | -15 | 2 | . | 11 | -17
CCCC(c1nnnn1Cc1ccc(OC)cc1)N1CCC(C(N)=O)CC1 (stereo not drawn) | -20 | 75* | 1 | 13 | -3
CN1CCSc2ccc(C(=O)Nc3cccc(F)c3)cc21 | -7 | -8 | . | 27 | -113
